# Bioassay records (PubChem BioAssay)
# Shown are actives, neighbours in structure and some others; about 6.7% of the full set was active somewhere.
# Pf Dd2 growth: P. falciparum Dd2 growth inhibitors, primary screen, SYBR Green fluorescence, single dose replicates; 94,000 compounds, 2.3% hits; AID 1159554, 2015; 72 h; active compounds read low; activity change, % at 10 µM; in the data active = activity change below about -80%; inconclusive = no clear call, values can overlap the other calls
# T cruzi growth-1: T. cruzi intracellular proliferation inhibitors, primary screen, cell-based, beta-gal Tulahuen parasites, NIH3T3 host, luminescence. 77,000 compounds, 5.9% hits. T. cruzi beta-gal in NIH3T3, GalScreen luminescence, 90 h. inhibition, % at 8.34 µM;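 active = mean inhibition above about 93%, with at least 55% of replicates each passing it, limit read from the data, passing the limit was not always enough; inconclusive = only one of those two conditions holds; inactive = neither condition holds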
# C diff HTS: C. difficile growth inhibitors, primary screen, HTS; 86,000 compounds, 0.25% hits; growth activity, negative = inhibition, % at 16 µg/mL (by protocol); Clostridium difficile clinical isolate growth, OD600, 24 h; active compounds read low;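 active = mean growth activity at or below -80% and every replicate also at or below -80%; inconclusive = mean at or below -80% but some replicate above -80%; inactive = mean growth activity above -80%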
# T cruzi growth-2: T. cruzi intracellular proliferation inhibitors, confirmation, cell-based, NIH3T3 host, beta-gal parasite, luminescence, cherry-pick | shares compounds with T cruzi growth-1 | T. cruzi beta-gal in NIH3T3, GalScreen luminescence, 90 h | inhibition, % at 8.35 µM | 5,600 compounds, 72% hits;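 active = mean replicate inhibition above about 95% and at least 55% of replicates individually reaching it, limit read from the data; inconclusive = only one of the two criteria is met; inactive = neither criterion is met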
# T cruzi growth-3: inhibitors of intracellular T. cruzi replication, confirmation, NIH3T3 host cells, beta-gal parasites, cherry-pick, set 2; shares compounds with T cruzi growth-1; T. cruzi beta-gal in NIH3T3, GalScreen luminescence, 90 h; inhibition, % at 2.09 µM; 5,600 compounds, 21% hits; AID 651740, 2012;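 active = mean inhibition above about 95%, with at least 55% of replicates also reaching it, limit read from the data; inconclusive = meets just one of the two conditions; inactive = meets neither condition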
# 3T3 cytotox: cytotoxicity in mouse NIH/3T3 fibroblasts, confirmation, cytotoxicity control for T. cruzi proliferation inhibitor project, cell-based, cherry-pick, single point; shares compounds with T cruzi growth-1; NIH/3T3 viability, CellTiter-Glo ATP luminescence, 90 h; cytotoxicity (signal decrease), % at 8.35 µM; 5,600 compounds, 14% hits; AID 651742, 2012;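 active = mean signal decrease across replicates above about 35% based on untreated-well scatter, with enough replicates individually passing, limit read from the data; inconclusive = no rule stated though some were filed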
# NIH3T3 tox 2: NIH/3T3 fibroblast cytotoxicity, confirmation, cytotoxicity control, cell-based, cherry-pick, single point, set 2; shares compounds with T cruzi growth-1; NIH/3T3 viability, CellTiter-Glo ATP luminescence, 90 h; inhibition, % at 24.9 µM; AID 651744, 2012; 5,600 compounds, 56% hits;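 active = mean loss of cell viability signal at or above a set limit, and enough replicates individually reaching it; inconclusive = meets only the mean limit or only the replicate share; inactive = meets neither condition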
# A number is an active result; 0 = inactive; ? = inconclusive; - = not tested or not shown; + = active, no number.
SMILES,Pf Dd2 growth,T cruzi growth-1,C diff HTS,T cruzi growth-2,T cruzi growth-3,3T3 cytotox,NIH3T3 tox 2
C[C@@H]1CCCCO[C@@H](CN(C)S(=O)(=O)c2ccccc2)[C@H](C)CN([C@@H](C)CO)C(=O)c2cc(NC(=O)c3ccccc3)ccc2O1,0,0,-,-,-,-,-
COc1ccc(C#Cc2ccc([C@H]3[C@H](CO)N4CCCCN(S(=O)(=O)c5ccccc5)C[C@@H]34)cc2)cc1,0,0,0,-,-,-,-
CO[C@@H](CN(C)S(=O)(=O)c1ccc(F)cc1)[C@H](C)CN(C(=O)Nc1ccccc1F)[C@H](C)CO,0,0,-,-,-,-,-
C[C@H]1CN([C@@H](C)CO)S(=O)(=O)c2ccc(-c3ccncc3)cc2O[C@@H]1CN(C)Cc1ccc(Oc2ccccc2)cc1,0,?,0,0,107,86,103
C[C@@H]1CCCCO[C@H](CN(C)S(=O)(=O)c2ccc(Cl)cc2)[C@H](C)CN([C@H](C)CO)C(=O)c2cc(NC(=O)C3CCCCC3)ccc2O1,-84,110,0,101,108,0,0
COc1cccc(S(=O)(=O)Nc2ccc3c(c2)C(=O)N(C)C[C@H](OC)[C@@H](C)CN(Cc2ccccc2F)[C@@H](C)CO3)c1,0,-,-,-,-,-,-
C[C@H](O)C#Cc1ccc2c(c1)O[C@@H](CN(C)Cc1ccncc1)[C@H](C)CN([C@@H](C)CO)S2(=O)=O,0,110.5,0,98.4,0,0,50.3
CC(=O)N(C)C[C@H]1Oc2ncc(-c3ccccc3F)cc2C(=O)N([C@@H](C)CO)C[C@@H]1C,0,0,0,-,-,-,-
COc1ccccc1-c1ccc([C@H]2[C@H]3CN(C(=O)NC4CCCC4)CCCCN3[C@H]2CO)cc1,0,0,0,-,-,-,-
COCC(=O)Nc1ccc2c(c1)[C@H]1C[C@@H](CC(=O)NCc3ccc(Cl)cc3)O[C@@H](CO)[C@H]1O2,0,0,0,-,-,-,-
COc1ccc2c3c(n(C)c2c1)[C@H](CO)N(C(=O)NC(C)C)CC31CN(Cc2nccs2)C1,0,-,0,-,-,-,-
C[C@@H]1CCCCO[C@H](CN(C)C(=O)NC2CCCCC2)[C@@H](C)CN([C@H](C)CO)C(=O)c2cc(NS(=O)(=O)c3ccccc3)ccc2O1,0,0,0,-,-,-,-
CC(C)NC(=O)N(C)C[C@@H]1Oc2cc(C#Cc3ccc(F)cc3)ccc2S(=O)(=O)N([C@H](C)CO)C[C@@H]1C,0,111,0,97,?,0,0
C[C@H]1CCCCO[C@@H](CN(C)C(=O)Nc2ccc(F)cc2)[C@@H](C)CN([C@@H](C)CO)C(=O)c2cc(NC(=O)c3ccccc3)ccc2O1,0,?,0,?,0,0,0
COc1ccc(S(=O)(=O)N(C)C[C@@H]2OCCCC[C@@H](C)Oc3ccc(NS(=O)(=O)c4ccc(F)cc4)cc3C(=O)N([C@H](C)CO)C[C@H]2C)cc1,0,101,0,111,0,0,0
CO[C@@H]1CN(C)C(=O)c2ccc(NC(=O)c3cnccn3)cc2OC[C@H](C)N(CC2CC2)C[C@@H]1C,0,-,0,-,-,-,-
C[C@@H]1CCCCO[C@H](CN(C)C(=O)C2CCCCC2)[C@H](C)CN([C@@H](C)CO)C(=O)c2cc(NS(=O)(=O)c3ccc(F)cc3)ccc2O1,0,0,0,-,-,-,-
CCCN1C[C@@H](C)[C@H](OC)CN(C)C(=O)c2cc(NC(=O)c3cccc(F)c3)ccc2OC[C@H]1C,0,0,0,-,-,-,-
C[C@@H]1CN([C@@H](C)CO)S(=O)(=O)c2ccc(C3=CCCC3)cc2O[C@H]1CN(C)CC1CC1,0,0,0,-,-,-,-
C[C@H](CO)N1C[C@H](C)[C@@H](CN(C)C(=O)Nc2ccc(C(F)(F)F)cc2)OCCCC[C@H](C)Oc2ccc(NC(=O)Nc3cccc4ccccc34)cc2C1=O,-85.5,101.0,0,104.0,0,0,0
C[C@@H]1CN([C@H](C)CO)S(=O)(=O)c2ccc(-c3cccc(C(=O)N(C)C)c3)cc2O[C@@H]1CN(C)C(=O)Nc1ccc(F)cc1,0,0,0,-,-,-,-
O=C(C[C@@H]1CC[C@H]2[C@@H](COC[C@@H](O)CN2Cc2ccccc2F)O1)N[C@H]1CCN(Cc2ccccc2)C1,0,0,-,-,-,-,-
CN1c2ccc(C#Cc3cccnc3)cc2[C@@H]2[C@@H](CCN2C(=O)C2CCC2)[C@H]1CO,0,-,0,-,-,-,-
CN1c2ccc(Br)cc2[C@H]2[C@H](CCN2S(=O)(=O)c2cccc(F)c2)[C@@H]1CO,0,117,0,103,0,0,0
COCC(=O)Nc1ccc2c(c1)OC[C@H](C)N(C(=O)NC(C)C)C[C@H](C)[C@@H](OC)CN(C)C2=O,0,-,0,-,-,-,-
SMILES,Pf Dd2 growth,T cruzi growth-1,C diff HTS,T cruzi growth-2,T cruzi growth-3,3T3 cytotox,NIH3T3 tox 2
CN(C)c1ccc2c(c1)[C@@H]1C[C@@H](CC(=O)NCc3ccccc3)O[C@H](CO)[C@@H]1O2,0,0,-,-,-,-,-
C[C@@H]1CN([C@@H](C)CO)C(=O)c2cccc(NS(C)(=O)=O)c2O[C@@H]1CN(C)Cc1ccc(C(=O)Nc2ccccc2N)cc1,0,0,0,-,-,-,-
C[C@@H]1CCCCO[C@H](CN(C)S(=O)(=O)c2ccc(F)cc2)[C@H](C)CN([C@@H](C)CO)C(=O)c2cc(NS(=O)(=O)c3ccc(F)cc3)ccc2O1,0,110,0,113,0,0,0
O=S(=O)(c1ccccc1)N1C[C@@H]2[C@H](c3ccccc31)[C@H](CO)N2Cc1ccc2c(c1)OCO2,0,111,0,105,0,0,0
Cc1ccc(S(=O)(=O)N(C)C[C@@H]2Oc3cc(Br)ccc3S(=O)(=O)N([C@@H](C)CO)C[C@H]2C)cc1,0,-,0,-,-,-,-
C[C@H]1CN([C@@H](C)CO)C(=O)Cc2cc(NC(=O)Nc3cccc4ccccc34)ccc2O[C@H]1CN(C)C,0,-,0,-,-,-,-
C[C@@H]1CN([C@H](C)CO)C(=O)c2cc(NC(=O)C3CCCCC3)ccc2O[C@@H](C)CCCCO[C@@H]1CN(C)S(=O)(=O)c1ccc(Cl)cc1,-86,102,0,104,0,0,0
O=C(C1=C[C@@H](c2ccc(Br)cc2)C[C@@H](OCc2ccc(CO)cc2)O1)N1CCCC1,-,-,0,-,-,-,-
CN1[C@H](C(=O)Nc2ccccc2)[C@@H](CO)[C@@H]2Cn3c(ccc(-c4ccc(F)cc4)c3=O)[C@@H]21,-,+,0,102.7,0,0,0
C[C@H](O)C#Cc1ccc2c(c1)O[C@H](CN(C)Cc1ccncc1)[C@H](C)CN([C@H](C)CO)S2(=O)=O,0,0,0,-,-,-,-
COc1ccccc1CNC(=O)C[C@H]1C[C@@H]2c3cc(NC(=O)NC4CCCC4)ccc3O[C@@H]2[C@@H](CO)O1,0,109.0,0,0,0,0,0
C[C@@H]1CCCCO[C@@H](CN(C)C(=O)Nc2ccc(C(F)(F)F)cc2)[C@H](C)CN([C@H](C)CO)C(=O)c2cc(NC(=O)NC3CCCCC3)ccc2O1,0,117.2,0,103.8,108.8,0,0
N#Cc1ccc(-c2ccc([C@H]3[C@@H](CO)N4CCCCN(C(=O)Nc5ccc(F)cc5)C[C@@H]34)cc2)cc1,0,100,0,112,0,0,0
COc1ccc(S(=O)(=O)N(C)C[C@@H]2OCCCC[C@H](C)Oc3ccc(NC(=O)Nc4ccc(F)cc4)cc3C(=O)N([C@@H](C)CO)C[C@H]2C)cc1,0,0,0,-,-,-,-
